Laboratory results taken from PubChem BioAssay (NCATS).
Inconclusive results are not listed. A call without a number means that no potency is given here. A number with no mark means an inactive call. Activity calls are given as the source filed them. The call rests on the fitted dose curve; in most records, active means well fitted cell-killing curve with a large enough effect; inconclusive means small, poorly fitted or top-dose-only effect, or effect the other way; inactive means no such curve, though single readings can be large or run the other way.

Key:
[1] = Viability qHTS for spleen associated tyrosine kinase inhibitor (SYKi) naive MV4-11 cells (AID 1963823); further: nearly all actives have a fitted effect of over 40% in size
How it was run: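 SYK inhibitor-naive MV4-11 cells, 500 per well, exposed to compounds for 72 hr at 37 C, 5% CO2. Viability read as CellTiter-Glo luminescence after 10 min at room temperature.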

[2] = Viability qHTS for spleen associated tyrosine kinase inhibitor (SYKi) drug resistant MV4-11 cells (AID 1963824); further: nearly all actives have a fitted effect of over 35% in size
How it was run: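 CellTiter-Glo luminescence, read 10 min after reagent addition, reports viability after a 72 hr compound exposure. Cells are an MV4-11 line made resistant to SYK inhibition, seeded at 500 per well onto compound-containing plates.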
Potency means the concentration at half of the fitted maximal effect.

CC12CC34C=CC(=O)C(C)(CCC(=O)O)C3C(CC1C4)O2 (centres undefined)
Potency [1]: inactive | Potency [2]: inactive

CC1=C2C(=O)C=C(CO[C@@H]3O[C@H](CO)[C@@H](O)[C@H](O)[C@H]3O)[C@@H]2[C@H]2OC(=O)[C@H](C)[C@@H]2[C@@H](O)C1
Potency [1]: inactive | Potency [2]: inactive

CC1=CC(=O)CC(C)(C)C1CO[C@@H]1O[C@H](CO)[C@@H](O)[C@H](O)[C@H]1O (some centres undefined)
Potency [1]: inactive | Potency [2]: inactive

CC(O)(CC(=O)O)CC(=O)OCc1ccc(O[C@@H]2O[C@H](CO)[C@@H](O)[C@H](O)[C@H]2O)cc1 (some centres undefined)
Potency [1]: inactive | Potency [2]: inactive

CC1(C)C2CC[C@]3(C)C(C(=O)C=C4[C@H]5C[C@@](C)(C(=O)O)CC[C@]5(C)CC[C@]43C)[C@@]2(C)CC[C@@H]1O (some centres undefined)
Potency [1]: inactive | Potency [2]: inactive

CC(C)(O)/C=C1/C(=O)C(C)(C)C(=O)C(C)(C)C1(O)O[C@@H]1O[C@H](COC(=O)c2cc(O)c(O)c(O)c2)[C@@H](O)[C@H](O)[C@H]1O (some centres undefined)
Potency [1]: inactive | Potency [2]: inactive

O=C(O[C@H]1[C@@H]2C[C@@H]3OC[C@@](O)([C@H]2[C@H](O[C@@H]2O[C@H](CO)[C@@H](O)[C@H](O)[C@H]2O)O3)[C@@H]1O)c1ccccc1
Potency [1]: inactive | Potency [2]: inactive

CCS(=O)c1nc(-c2cccc(OCc3ccccc3)c2)cc(C(F)(F)F)n1 (centres undefined)
Potency [1]: 2.91 µM (active) | Potency [2]: 5.8 µM (active)

[O-][n+]1cccc(-c2nc3c(Cl)cccc3cc2[C@@H](Nc2ncnc3cccnc23)C(F)(F)F)c1
Potency [1]: 4.17 µM (active) | Potency [2]: 13.2 µM (active)

CC1NC(=O)CNC(=O)C(C(C)C)NC(=O)C2CCCN2C(=O)C(C(C)C)NC(=O)C(Cc2c[nH]c3ccccc23)NC1=O (centres undefined)
Potency [1]: inactive | Potency [2]: inactive

CN(C)Cc1ccc(-c2cnn3c(-c4cccc(NC(=O)c5cccc(C(F)(F)F)c5)c4)ccnc23)cc1
Potency [1]: 2.91 µM (active) | Potency [2]: 3.66 µM (active)

COC(=O)c1sccc1S(=O)(=O)Nc1ccc(Nc2ccccc2)cc1OC
Potency [1]: 5.17 µM (active) | Potency [2]: 3.26 µM (active)

C/C=C(\C)C(=O)OC[C@H]1O[C@@H](O[C@H]2[C@@H](O[C@H]3O[C@H](COC(=O)/C(C)=C/C)[C@@H](O)[C@H](O)[C@H]3O[C@@H]3O[C@H](CO)[C@@H](O)[C@H](OC(=O)/C(C)=C/C)[C@H]3O)O[C@H](COC(=O)/C(C)=C/C)[C@@H](O)[C@@H]2O)[C@H](O)[C@@H](O)[C@@H]1O
viability (% of control) [1]: 81.6% [at 9.25 µM] | viability, % of control [2]: 90.8% [at 9.25 µM]

CNc1nc(Cc2ccccc2)nc2c1CCNC[C@@H]2C
Potency [1]: inactive | Potency [2]: 11.6 µM (active)

CC1CCCC[C@H]2C(=O)C=C[C@H](O)[C@@H]2CC(=O)O1 (some centres undefined)
Potency [1]: 0.731 µM (active) | Potency [2]: 0.731 µM (active)

CC/C=C\[C@H](O)[C@H](O)C1=C(C)C(=O)[C@]2(O1)C(=O)N[C@@](O)(C(=O)c1ccccc1)[C@@H]2O
Potency [1]: inactive | Potency [2]: inactive

C=C1C(=O)OC2/C=C(\COC(C)=O)CC/C=C(\C=O)CC(OC(=O)CC(C)C)C12 (centres undefined)
Potency [1]: 1.26 µM (active) | Potency [2]: 1.12 µM (active)

O=C(c1cn(Cc2cncn2Cc2ccc(Br)cc2)cc1-c1cccc2ccccc12)N1CCOCC1
Potency [1]: 0.82 µM (active) | Potency [2]: 1.64 µM (active)

CC1CCCCN1CCCOC(=O)c1ccc(OC2CCCCC2)cc1 (centres undefined)
Potency [1]: 8.41 µM (active) | Potency [2]: 13.3 µM (active)

C=C1[C@@H](C2=CC(=O)OC2)CC[C@@]2(O)[C@@H]1CC1[C@H]2CC[C@@H]2C[C@@H](O[C@H]3O[C@@H](C)[C@@H](O[C@@H]4O[C@H](CO[C@@H]5O[C@H](CO)[C@@H](O)[C@H](O)[C@H]5O)[C@@H](O)[C@H](O)[C@H]4O)[C@H](OC)[C@H]3O)CC[C@]12C (some centres undefined)
Potency [1]: 2.19 µM (active) | Potency [2]: 1.55 µM (active)

CC(=O)O[C@@H]1[C@H](OC(C)=O)C[C@@]2(C)C(CC[C@@H](C)[C@]23Cc2c(O)cc4c(c2O3)CN([C@@H](CCC(=O)O)C(=O)O)C4=O)C1(C)C (some centres undefined)
Potency [1]: inactive | Potency [2]: inactive

CC(C)c1nc(-c2ccc(NC(=O)Nc3cccc(C(F)(F)F)c3)c3ccccc23)c2c(N)nccn12
Potency [1]: 0.366 µM (active) | Potency [2]: 0.411 µM (active)

CCn1c(-c2nonc2N)nc2c(C#CCO)ncc(OCCCN)c21
Potency [1]: 0.58 µM (active) | Potency [2]: 1.84 µM (active)

C=C(C(=O)OC[C@H]1O[C@@H](OC(=O)/C=C/c2ccccc2)[C@H](O)[C@@H](O)[C@@H]1O)C(O)CO (some centres undefined)
Potency [1]: 7.96 µM (active) | Potency [2]: 11.2 µM (active)

CN(C)CCCCCCNC(=O)c1cccc(-c2cc(O)c3ncccc3c2)c1
Potency [1]: 2.59 µM (active) | Potency [2]: 3.26 µM (active)

C[C@H]1O[C@@H](O[C@H]2CC[C@@]3(C)C(CC[C@]4(C)C3CC=C3C5CC(C)(C)CC[C@]5(C(=O)O)CC[C@]34C(=O)O)C2(C)C)[C@H](O)[C@@H](O)[C@@H]1O (some centres undefined)
Potency [1]: inactive | Potency [2]: inactive

COc1ccc(C(=O)N(CCC(C)C)Cc2nc(C)c(C)n2Cc2ccccc2C)c(OC)c1
Potency [1]: 20.6 µM (active) | Potency [2]: 20.6 µM (active)

CC(C)C1NC(=O)CNC(=O)C2CCCN2C(=O)C(Cc2c[nH]c3ccccc23)NC(=O)CNC(=O)C(C(O)c2ccc(O)cc2)NC(=O)CNC1=O (centres undefined)
Potency [1]: inactive | Potency [2]: inactive

Cc1cc(C)c(S(=O)(=O)N(Cc2ccc(-c3cccc(S(C)(=O)=O)c3)cc2)Cc2ccc(C(F)(F)F)o2)c(C)c1
Potency [1]: inactive | Potency [2]: 0.0461 µM (active)

COc1ccc2c(c1)O[C@H](O[C@@H]1O[C@H](CO)[C@@H](O)[C@H](O)[C@H]1O)C(=O)N2
Potency [1]: inactive | Potency [2]: inactive

O=C(O)CCc1cccc(O)c1O[C@@H]1O[C@H](CO)[C@@H](O)[C@H](O)[C@H]1O
Potency [1]: inactive | Potency [2]: inactive

CC1=CC(=O)CC(C)(C)C1CCC(C)O[C@@H]1O[C@H](CO)[C@@H](O)[C@H](O)[C@H]1O (some centres undefined)
Potency [1]: inactive | Potency [2]: inactive

C=C[C@H]1[C@H](O[C@@H]2O[C@H](CO)[C@@H](O)[C@H](O)[C@H]2O)OC=C(C(=O)OC)[C@H]1C[C@@H]1c2cc(O)c(O)cc2CCN1C(C)=O
Potency [1]: inactive | Potency [2]: inactive

CN1c2c(nc(N)[nH]c2=O)NC[C@@H]1CNc1ccc(C(=O)N[C@@H](CCC(=O)O)C(=O)O)cc1
Potency [1]: inactive | Potency [2]: inactive

Cc1nnc(-c2sc(NC(=O)[C@H](C(C)C)n3c(=O)[nH]c4ccccc4c3=O)nc2C)o1
Potency [1]: inactive | Potency [2]: inactive

O=C(/C=C/c1ccccc1)OCC1=CC[C@@H]2C(C(=O)O)=CO[C@@H](O[C@@H]3O[C@H](CO)[C@@H](O)[C@H](O)[C@H]3O)[C@H]12
Potency [1]: inactive | Potency [2]: inactive

CNCCC=C1c2ccccc2CCc2ccccc21
Potency [1]: 11.6 µM (active) | Potency [2]: 14.6 µM (active)

COCc1c(Cl)ccc2c1CC[C@H]2c1ncc[nH]1
Potency [1]: inactive | Potency [2]: inactive

CC1=CCC(C(C)(C)O[C@@H]2O[C@H](CO[C@@H]3O[C@@H](C)[C@H](O)[C@@H](O)[C@H]3O)[C@@H](O)[C@H](O)[C@H]2O)CC1 (some centres undefined)
Potency [1]: inactive | Potency [2]: inactive

COc1cc([C@H]2c3cc(O)c(OC)cc3C[C@@H](CO[C@@H]3O[C@H](CO)[C@@H](O)[C@H](O)[C@H]3O)[C@@H]2CO)ccc1O
Potency [1]: inactive | Potency [2]: inactive

CC1(C)C[C@H]2C=C(C=O)[C@]3(C(=O)O)C[C@]3(C)[C@H]2C1
Potency [1]: inactive | Potency [2]: inactive

C[C@@H]1O[C@@H](O[C@H]2[C@@H]3C=CO[C@@H](O[C@@H]4O[C@H](CO)[C@@H](O)[C@H](O)[C@H]4O)[C@@H]3[C@@]3(CO)O[C@@H]23)[C@H](OC(=O)/C=C/c2ccccc2)[C@H](O)[C@H]1O
Potency [1]: inactive | Potency [2]: inactive

Oc1cccc(-c2nc(N3CCOCC3)c3sccc3n2)c1
Potency [1]: 0.82 µM (active) | Potency [2]: 2.06 µM (active)

OC[C@H]1O[C@@H](OCCc2ccccc2)[C@H](O)[C@@H](O)[C@@H]1O
Potency [1]: inactive | Potency [2]: inactive

NC[C@@H]1O[C@@H](O[C@@H]2[C@@H](O[C@@H]3O[C@H](CO)[C@@H](O)[C@H]3O)[C@H](O)[C@@H](N)C[C@H]2N)[C@@H](N)[C@H](O)[C@H]1O
viability (% of control) [1]: 88.1% [at 9.25 µM] | viability, % of control [2]: 93.2% [at 9.25 µM]

CC[C@H]1OC(=O)[C@H](C)[C@@H](O[C@H]2C[C@@](C)(OC)[C@@H](O)[C@H](C)O2)[C@H](C)[C@@H](O[C@@H]2O[C@H](C)C[C@H](N(C)C)[C@H]2O)[C@](C)(O)C[C@@H](C)/C(=N/OCOCCOC)[C@H](C)[C@@H](O)[C@]1(C)O
Potency [1]: inactive | Potency [2]: inactive

COc1c2cc(c(O[C@@H]3O[C@H](CO)[C@@H](O)[C@H](O)[C@H]3O)c1OC)CCCCC(O)CCc1ccc(O)c-2c1 (some centres undefined)
Potency [1]: inactive | Potency [2]: inactive

CC1(CO)CC[C@]2(C(=O)O[C@@H]3O[C@H](CO)[C@@H](O)[C@H](O)[C@H]3O)CC[C@]3(C)C(=CCC4[C@@]5(C)CC[C@H](O[C@@H]6O[C@H](C(=O)O)[C@@H](O)[C@H](O)[C@H]6O)C(C)(C)C5CC[C@]43C)C2C1 (some centres undefined)
viability (% of control) [1]: 87.4% [at 9.25 µM] | viability, % of control [2]: 104% [at 9.25 µM]

CO[C@H]1/C=C/O[C@@]2(C)Oc3c(C)c(O)c4c(O)c(c(/C=N\N5CCN(C6CCCC6)CC5)c(O)c4c3C2=O)NC(=O)/C(C)=C\C=C\[C@H](C)[C@H](O)[C@@H](C)[C@@H](O)[C@@H](C)[C@H](OC(C)=O)[C@@H]1C
Potency [1]: 18.6 µM (active) | Potency [2]: 11.8 µM (active)

COc1cc(/C=C/C=O)cc(OC)c1O[C@@H]1O[C@H](CO)[C@@H](O)[C@H](O)[C@H]1O
Potency [1]: inactive | Potency [2]: inactive

CCOC(=O)C(CCc1ccccc1)NC1CSC(c2cccs2)CN(CC(=O)O)C1=O (centres undefined)
Potency [1]: 25.9 µM (active) | Potency [2]: 6.51 µM (active)

CC(=O)O[C@H]1CC(C)(C)CC2[C@@]13[C@H](O)C[C@]1(C)[C@@]2(CCC2[C@@]4(C)CC[C@H](O[C@@H]5OC[C@H](O[C@@H]6O[C@H](CO)[C@@H](O)[C@H](O)[C@H]6O[C@@H]6OC[C@@H](O)[C@H](O)[C@H]6O)[C@H](O)[C@H]5O[C@@H]5O[C@H](CO)[C@@H](O)[C@H](O)[C@H]5O)C(C)(C)C4CC[C@]21C)O[C@@H]3O (some centres undefined)
Potency [1]: 0.873 µM (active) | Potency [2]: 0.778 µM (active)
